In the supplement of paper PMC10849652:
Targets with a hit are over-represented here; the source holds about 7,900 in all. About 0.6% of all pairs of compound and target were hits.

Columns and labels:
Assay in all cases: log2 fold change, soluble protein after heating vs DMSO (PISA); higher = thermal stabilisation; K562 cells, 10 uM, 30 min; active = over 0.2 and 3.5 SD of the protein, either way, in both replicates (recomputed)
saracatinib = compound: CN1CCN(CCOc2cc(OC3CCOCC3)c3c(Nc4c(Cl)ccc5c4OCO5)ncnc3c2)CC1 [saracatinib]
Procedure, shortened: (§1)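 K562 cells at 2×10^6 cells/mL were exposed to 10 μM compound for 30 min, then aliquots were heated for 3 min across 48°C-58°C, pooled, and extracted in PBS containing 0.5% NP-40 at 4°C. The supernatant after 21,000xg for 90 min was taken as soluble protein and measured by TMTpro 16plex LC-MS/MS with channel sums equalised. Thermal stability is reported relative to control samples, with values from duplicates. Fold changes are given on a log2 scale.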

sotrastaurin = compound: CN1CCN(c2nc(C3=C(c4c[nH]c5ccccc45)C(=O)NC3=O)c3ccccc3n2)CC1 [sotrastaurin]
Procedure, shortened: as §1

alvocidib = compound: CN1CC[C@H](c2c(O)cc(O)c3c(=O)cc(-c4ccccc4Cl)oc23)[C@H](O)C1 [alvocidib]
Procedure, shortened: as §1

Tubastatin A = compound: CN1CCc2c(c3ccccc3n2Cc2ccc(C(=O)NO)cc2)C1 [Tubastatin A]
Procedure, shortened: as §1

[1] = compound: CNC(=O)C1=CC=CC=C1NC2=NC(=NC=C2Cl)NC3=C(C=C(C=C3)N4CCOCC4)OC
Procedure, shortened: as §1

defactinib = compound: CNC(=O)c1ccc(Nc2ncc(C(F)(F)F)c(NCc3nccnc3N(C)S(C)(=O)=O)n2)cc1 [defactinib]
Procedure, shortened: as §1

rucaparib = compound: CNCc1ccc(-c2[nH]c3cc(F)cc4c3c2CCNC4=O)cc1 [rucaparib]
Procedure, shortened: as §1

[2] = compound: CNc1nc(-c2ccc3c(N)n[nH]c3c2)cc(N2C[C@@H](C(=O)NC3CCCCC3)CC[C@H]2C)n1
Procedure, shortened: as §1

encorafenib = compound: COC(=O)N[C@@H](C)CNc1nccc(-c2cn(C(C)C)nc2-c2cc(Cl)cc(NS(C)(=O)=O)c2F)n1 [encorafenib]
Procedure, shortened: as §1

[3] = compound: COC(=O)[C@H](CCSC)NC(=O)C1=C(C=C(C=C1)NC[C@H](CS)N)C2=CC=CC=C2
Procedure, shortened: as §1

[4] = compound: COC1=CC=C(C=C1)CN2C=CC3=C2C=C(C=C3)C(=O)NO
Procedure, shortened: as §1

filanesib = compound: CON(C)C(=O)N1N=C(c2cc(F)ccc2F)S[C@@]1(CCCN)c1ccccc1 [filanesib]
Procedure, shortened: as §1

zotarolimus = compound: CO[C@H]1C[C@@H]2CC[C@@H](C)[C@@](O)(O2)C(=O)C(=O)N2CCCC[C@H]2C(=O)O[C@H]([C@H](C)C[C@@H]2CC[C@H](n3cnnn3)[C@H](OC)C2)CC(=O)[C@H](C)/C=C(\C)[C@@H](O)[C@@H](OC)C(=O)[C@H](C)C[C@H](C)/C=C/C=C/C=C/1C [zotarolimus]
Procedure, shortened: as §1

idasanutlin = compound: COc1cc(C(=O)O)ccc1NC(=O)[C@@H]1N[C@@H](CC(C)(C)C)[C@](C#N)(c2ccc(Cl)cc2F)[C@H]1c1cccc(Cl)c1F [idasanutlin]
Procedure, shortened: as §1

alisertib = compound: COc1cc(Nc2ncc3c(n2)-c2ccc(Cl)cc2C(c2c(F)cccc2OC)=NC3)ccc1C(=O)O [alisertib]
Procedure, shortened: as §1

[5] = compound: COc1cc2nc(-c3cc(F)ccc3O)nc(N[C@@H]3CNC[C@H]3C(C)(C)O)c2cc1OC
Procedure, shortened: as §1

gefitinib = compound: COc1cc2ncnc(Nc3ccc(F)c(Cl)c3)c2cc1OCCCN1CCOCC1 [gefitinib]
Procedure, shortened: as §1

[6] = compound: COc1cccc2cc(-c3nc([C@H]4CC[C@H](C(=O)O)CC4)n4ncnc(N)c34)[nH]c12
Procedure, shortened: as §1

lapatinib = compound: CS(=O)(=O)CCNCc1ccc(-c2ccc3ncnc(Nc4ccc(OCc5cccc(F)c5)c(Cl)c4)c3c2)o1 [lapatinib]
Procedure, shortened: as §1

pictilisib = compound: CS(=O)(=O)N1CCN(Cc2cc3nc(-c4cccc5[nH]ncc45)nc(N4CCOCC4)c3s2)CC1 [pictilisib]
Procedure, shortened: as §1

Measured: log2 fold change

LNPEP (UniProt Q9UIQ6)
UniProt Q9UIQ6, sequence (Q9UIQ6 whole entry, looked up): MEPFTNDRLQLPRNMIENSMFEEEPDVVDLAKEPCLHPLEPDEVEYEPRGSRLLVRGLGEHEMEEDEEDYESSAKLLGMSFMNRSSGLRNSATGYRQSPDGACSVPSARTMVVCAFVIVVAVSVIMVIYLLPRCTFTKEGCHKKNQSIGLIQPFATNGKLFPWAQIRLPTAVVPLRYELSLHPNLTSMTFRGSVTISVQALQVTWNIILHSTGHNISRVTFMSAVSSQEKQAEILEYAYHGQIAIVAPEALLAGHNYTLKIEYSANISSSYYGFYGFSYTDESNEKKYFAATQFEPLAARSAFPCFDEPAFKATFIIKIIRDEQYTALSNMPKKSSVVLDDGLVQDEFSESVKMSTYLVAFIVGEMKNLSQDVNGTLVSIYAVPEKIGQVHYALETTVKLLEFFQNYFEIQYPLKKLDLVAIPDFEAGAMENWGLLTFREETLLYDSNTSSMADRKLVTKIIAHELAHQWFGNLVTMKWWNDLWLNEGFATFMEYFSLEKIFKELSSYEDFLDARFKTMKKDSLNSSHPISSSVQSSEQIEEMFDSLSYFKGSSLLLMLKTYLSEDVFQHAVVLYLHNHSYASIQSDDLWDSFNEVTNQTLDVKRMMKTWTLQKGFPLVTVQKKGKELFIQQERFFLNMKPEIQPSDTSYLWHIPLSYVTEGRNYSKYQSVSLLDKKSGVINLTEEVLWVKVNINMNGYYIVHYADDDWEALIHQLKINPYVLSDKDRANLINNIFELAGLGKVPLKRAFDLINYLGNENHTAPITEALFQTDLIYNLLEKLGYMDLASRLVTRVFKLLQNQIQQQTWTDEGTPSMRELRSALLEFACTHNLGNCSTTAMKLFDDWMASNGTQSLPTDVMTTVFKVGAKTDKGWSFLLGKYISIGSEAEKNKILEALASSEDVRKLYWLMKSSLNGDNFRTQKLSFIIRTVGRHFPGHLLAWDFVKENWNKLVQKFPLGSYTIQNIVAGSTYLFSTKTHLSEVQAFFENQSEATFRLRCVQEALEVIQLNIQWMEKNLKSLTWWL
inactive: saracatinib 0.048 | sotrastaurin 0.037 | alvocidib 0.01 | Tubastatin A -0.001 | [1] -0.01 | defactinib -0.054 | rucaparib -0.014 | [2] -0.02 | encorafenib -0.008 | [3] 0.012 | [4] 0.001 | filanesib -0.014 | zotarolimus -0.03 | idasanutlin -0.014 | alisertib -0.01 | [5] 0.016 | gefitinib 0.01 | [6] 0.058 | lapatinib 0.003 | pictilisib 0.04

MAGEA9 (UniProt P43362)
UniProt P43362, sequence (P43362 whole entry, looked up): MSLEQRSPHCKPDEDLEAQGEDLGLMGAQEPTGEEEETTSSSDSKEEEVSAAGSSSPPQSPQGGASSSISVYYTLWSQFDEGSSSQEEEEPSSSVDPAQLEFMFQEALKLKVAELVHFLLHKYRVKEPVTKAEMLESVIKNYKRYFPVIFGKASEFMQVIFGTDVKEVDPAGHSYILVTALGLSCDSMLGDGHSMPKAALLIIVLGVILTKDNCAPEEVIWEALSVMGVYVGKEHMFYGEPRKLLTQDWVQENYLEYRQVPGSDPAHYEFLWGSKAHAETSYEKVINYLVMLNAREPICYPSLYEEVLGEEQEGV
inactive: saracatinib 0.041 | sotrastaurin -0.037 | alvocidib -0.346 | Tubastatin A -0.038 | [1] -0.001 | defactinib -0.175 | rucaparib -0.153 | [2] 0.015 | encorafenib 0.039 | [3] -0.082 | [4] -0.246 | filanesib 0.003 | zotarolimus 0.015 | idasanutlin 0.087 | alisertib 0.057 | [5] 0.024 | gefitinib 0.034 | [6] 0.033 | lapatinib -0.018 | pictilisib -0.018

KIF13A (UniProt Q9H1H9)
UniProt Q9H1H9, sequence (Q9H1H9 whole entry, looked up): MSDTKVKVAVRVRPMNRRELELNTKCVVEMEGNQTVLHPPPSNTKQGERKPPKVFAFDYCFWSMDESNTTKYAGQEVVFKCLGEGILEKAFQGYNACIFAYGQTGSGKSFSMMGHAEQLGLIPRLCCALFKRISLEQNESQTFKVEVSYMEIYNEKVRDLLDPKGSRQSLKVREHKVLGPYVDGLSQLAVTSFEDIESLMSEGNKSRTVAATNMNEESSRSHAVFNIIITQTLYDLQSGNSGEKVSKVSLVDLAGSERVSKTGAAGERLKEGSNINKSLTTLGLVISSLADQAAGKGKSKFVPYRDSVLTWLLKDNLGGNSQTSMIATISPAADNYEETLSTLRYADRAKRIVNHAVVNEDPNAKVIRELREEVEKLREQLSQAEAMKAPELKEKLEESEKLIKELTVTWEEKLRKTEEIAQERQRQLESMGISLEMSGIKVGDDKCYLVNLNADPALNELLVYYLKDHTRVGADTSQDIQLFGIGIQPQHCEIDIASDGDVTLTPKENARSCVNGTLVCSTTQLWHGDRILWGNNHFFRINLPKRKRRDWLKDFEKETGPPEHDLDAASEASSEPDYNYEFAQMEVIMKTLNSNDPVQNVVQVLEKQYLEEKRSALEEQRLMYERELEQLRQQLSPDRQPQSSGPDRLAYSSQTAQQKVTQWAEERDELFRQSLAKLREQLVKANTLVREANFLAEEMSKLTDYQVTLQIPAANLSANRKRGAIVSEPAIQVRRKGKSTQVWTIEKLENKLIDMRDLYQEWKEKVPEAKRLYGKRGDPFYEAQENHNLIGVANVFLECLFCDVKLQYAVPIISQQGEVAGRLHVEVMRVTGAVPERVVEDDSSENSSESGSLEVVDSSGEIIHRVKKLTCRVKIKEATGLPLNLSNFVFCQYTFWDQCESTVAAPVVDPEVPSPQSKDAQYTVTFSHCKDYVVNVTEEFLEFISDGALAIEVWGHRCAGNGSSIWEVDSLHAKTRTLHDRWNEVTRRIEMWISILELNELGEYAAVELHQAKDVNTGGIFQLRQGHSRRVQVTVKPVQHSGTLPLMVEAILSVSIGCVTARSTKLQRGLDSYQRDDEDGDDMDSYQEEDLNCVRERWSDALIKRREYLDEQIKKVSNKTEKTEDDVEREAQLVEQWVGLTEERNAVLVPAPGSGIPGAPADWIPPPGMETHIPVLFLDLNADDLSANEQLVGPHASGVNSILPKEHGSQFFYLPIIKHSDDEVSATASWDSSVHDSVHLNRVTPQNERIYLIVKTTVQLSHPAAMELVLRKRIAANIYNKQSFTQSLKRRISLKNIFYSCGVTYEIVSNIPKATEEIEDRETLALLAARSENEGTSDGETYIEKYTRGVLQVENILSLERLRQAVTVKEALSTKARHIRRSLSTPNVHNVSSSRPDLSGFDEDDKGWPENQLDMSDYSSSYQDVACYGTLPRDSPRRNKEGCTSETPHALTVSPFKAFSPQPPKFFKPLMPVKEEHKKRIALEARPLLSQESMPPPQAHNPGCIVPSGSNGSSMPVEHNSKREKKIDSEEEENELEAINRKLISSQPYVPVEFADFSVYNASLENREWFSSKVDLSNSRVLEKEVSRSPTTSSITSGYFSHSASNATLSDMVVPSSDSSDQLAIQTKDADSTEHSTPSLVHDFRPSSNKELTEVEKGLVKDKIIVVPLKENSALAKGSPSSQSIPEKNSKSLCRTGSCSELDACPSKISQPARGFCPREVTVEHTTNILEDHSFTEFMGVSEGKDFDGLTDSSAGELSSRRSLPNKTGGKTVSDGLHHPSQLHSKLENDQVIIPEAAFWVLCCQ
inactive: saracatinib 0.063 | sotrastaurin 0.041 | alvocidib -0.01 | Tubastatin A 0.028 | [1] 0.1 | defactinib -0.026 | rucaparib 0.008 | [2] -0.093 | encorafenib -0.025 | [3] 0.034 | [4] 0.003 | filanesib 0.01 | zotarolimus -0.057 | idasanutlin -0.022 | alisertib -0.022 | [5] 0.037 | gefitinib 0.194 | [6] 0.139 | lapatinib -0.012 | pictilisib -0.097

IPO11 isoform 2 (UniProt Q9UI26)
UniProt Q9UI26, sequence (Q9UI26 whole entry, looked up): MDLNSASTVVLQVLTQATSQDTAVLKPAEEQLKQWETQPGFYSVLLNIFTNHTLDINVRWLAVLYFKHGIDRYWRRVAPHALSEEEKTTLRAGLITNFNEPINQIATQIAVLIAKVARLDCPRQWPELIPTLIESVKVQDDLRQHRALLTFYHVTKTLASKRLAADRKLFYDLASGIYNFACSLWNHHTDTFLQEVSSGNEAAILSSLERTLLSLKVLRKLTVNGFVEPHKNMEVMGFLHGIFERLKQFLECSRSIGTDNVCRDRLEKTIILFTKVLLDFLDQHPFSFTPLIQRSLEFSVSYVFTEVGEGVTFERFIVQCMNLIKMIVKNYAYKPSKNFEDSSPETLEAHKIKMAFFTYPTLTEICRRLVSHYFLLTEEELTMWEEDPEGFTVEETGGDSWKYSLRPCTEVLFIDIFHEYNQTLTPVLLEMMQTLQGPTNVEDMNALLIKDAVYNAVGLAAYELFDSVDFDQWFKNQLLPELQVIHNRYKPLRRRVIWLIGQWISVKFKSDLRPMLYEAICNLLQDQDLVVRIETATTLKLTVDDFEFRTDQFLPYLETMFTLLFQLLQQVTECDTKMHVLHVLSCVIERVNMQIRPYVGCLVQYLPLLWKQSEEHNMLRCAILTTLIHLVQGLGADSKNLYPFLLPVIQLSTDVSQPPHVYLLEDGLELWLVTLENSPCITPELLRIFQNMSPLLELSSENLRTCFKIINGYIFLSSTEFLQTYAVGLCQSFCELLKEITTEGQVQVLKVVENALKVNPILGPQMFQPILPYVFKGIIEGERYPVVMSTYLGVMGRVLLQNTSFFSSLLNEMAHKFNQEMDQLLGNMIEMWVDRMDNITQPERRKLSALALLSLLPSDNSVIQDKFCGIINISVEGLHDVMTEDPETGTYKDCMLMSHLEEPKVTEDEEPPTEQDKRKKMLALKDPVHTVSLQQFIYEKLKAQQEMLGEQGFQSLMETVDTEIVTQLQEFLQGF
inactive: saracatinib 0.048 | sotrastaurin -0.02 | alvocidib -0.006 | Tubastatin A -0.043 | [1] 0.01 | defactinib -0.013 | rucaparib -0.053 | [2] -0.03 | encorafenib -0.004 | [3] 0.012 | [4] 0.036 | filanesib -0.045 | zotarolimus 0.002 | idasanutlin -0.087 | alisertib -0.023 | [5] -0.006 | gefitinib -0.049 | [6] 0.04 | lapatinib 0.005 | pictilisib 0.028

IGFBP2 (UniProt P18065)
inactive: saracatinib -0.049 | sotrastaurin 0.223 | alvocidib 0.212 | Tubastatin A -0.032 | [1] -0.06 | defactinib 0.134 | rucaparib 0.003 | [2] -0.148 | encorafenib 0.028 | [3] -0.053 | [4] 0.117 | filanesib -0.238 | idasanutlin 0.439 | alisertib 0.11 | [5] -0.056 | gefitinib -0.228 | [6] 0.363 | lapatinib -0.025 | pictilisib -0.252
active: zotarolimus -0.846

LPIN1 isoform 7 (UniProt Q14693)
UniProt Q14693, sequence (Q14693 whole entry, looked up): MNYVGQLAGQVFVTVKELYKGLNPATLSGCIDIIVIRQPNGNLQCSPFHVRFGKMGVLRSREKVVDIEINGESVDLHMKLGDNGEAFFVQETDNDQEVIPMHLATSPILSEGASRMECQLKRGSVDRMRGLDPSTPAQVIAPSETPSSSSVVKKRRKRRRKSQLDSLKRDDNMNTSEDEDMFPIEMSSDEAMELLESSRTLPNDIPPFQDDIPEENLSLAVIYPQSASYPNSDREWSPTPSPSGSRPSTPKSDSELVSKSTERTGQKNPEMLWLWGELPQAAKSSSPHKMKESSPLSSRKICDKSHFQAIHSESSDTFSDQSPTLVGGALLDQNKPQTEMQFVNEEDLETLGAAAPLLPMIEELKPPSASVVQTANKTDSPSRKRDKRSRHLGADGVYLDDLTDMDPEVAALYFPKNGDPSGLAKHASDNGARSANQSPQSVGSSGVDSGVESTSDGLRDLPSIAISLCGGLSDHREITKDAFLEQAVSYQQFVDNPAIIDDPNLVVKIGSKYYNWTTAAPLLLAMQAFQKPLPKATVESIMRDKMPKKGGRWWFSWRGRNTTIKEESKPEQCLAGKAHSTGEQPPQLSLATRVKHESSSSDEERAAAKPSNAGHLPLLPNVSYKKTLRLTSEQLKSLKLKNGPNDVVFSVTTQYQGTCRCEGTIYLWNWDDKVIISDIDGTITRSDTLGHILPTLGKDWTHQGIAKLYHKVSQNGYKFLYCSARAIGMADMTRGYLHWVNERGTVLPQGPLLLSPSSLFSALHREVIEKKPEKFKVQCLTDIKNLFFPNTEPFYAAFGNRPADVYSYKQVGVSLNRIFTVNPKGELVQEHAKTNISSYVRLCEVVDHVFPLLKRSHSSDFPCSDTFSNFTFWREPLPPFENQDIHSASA
inactive: saracatinib 0.003 | sotrastaurin -0.093 | alvocidib -0.059 | Tubastatin A 0.041 | [1] -0.113 | defactinib -0.03 | rucaparib -0.054 | [2] -0.13 | encorafenib 0.009 | [3] 0.035 | [4] -0.079 | filanesib 0.047 | zotarolimus -0.048 | idasanutlin -0.03 | alisertib 0.046 | [5] 0.017 | gefitinib -0.018 | [6] -0.041 | lapatinib -0.101 | pictilisib -0.035

KNTC1 (UniProt P50748)
inactive: saracatinib -0.034 | sotrastaurin -0.051 | alvocidib 0.013 | Tubastatin A 0.018 | [1] 0.033 | defactinib -0.044 | rucaparib 0.021 | [2] -0.076 | encorafenib 0.077 | [3] -0.041 | [4] 0.03 | filanesib -0.008 | zotarolimus 0 | idasanutlin -0.082 | alisertib -0.035 | [5] 0.036 | gefitinib 0.175 | [6] -0.037 | lapatinib 0.008 | pictilisib 0.007

LEO1 (UniProt Q8WVC0)
inactive: saracatinib -0.047 | sotrastaurin -0.085 | alvocidib -0.137 | Tubastatin A 0.061 | [1] -0.039 | defactinib -0.211 | rucaparib -0.151 | [2] -0.055 | encorafenib -0.033 | [3] -0.082 | [4] -0.038 | filanesib 0.021 | zotarolimus 0.175 | idasanutlin 0.023 | alisertib -0.08 | [5] -0.035 | gefitinib 0.009 | [6] -0.034 | lapatinib -0.032 | pictilisib 0.009
